Experimental data from PubChem BioAssay (NCATS).
Where “and” joins values, the source holds several entries; their conditions need not be identical. Equal values may be shown once. Results filed as inconclusive are left out. Calls of active or inactive are those of the source. Calls follow the shape of the dose curve; as a rule, active = well fitted curve in the direction sought with a large enough effect; inconclusive = small, poorly fitted or top-dose-only effect, or another doubt; inactive = no such curve, though single readings can be large; an effect the other way counts as inactive or inconclusive.

Columns and labels:
[1] = biological target: Cellular tumor antigen p53 (Homo sapiens) (UniProt P04637); test: Primary qHTS for small molecule compounds that upregulate eGFP-tagged delta133p53alpha (in N-terminal) cells. (AID 2060322); conditions: NCI-H358 eGFP-delta133p53alpha fluorescence, 24 h; activation: hits give high values; also: nearly all actives have a fitted effect of over 75% in size; also: potency is read from the fitted curve at half-maximal effect;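 as to activation: cells pre-induced with doxycycline then dosed without doxycycline; series mostly up to about 56 µM; 0% = DMSO vehicle and 100% = reference activator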
Procedure, shortened: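 NCI-H358 cells pre-induced 24 h with 10 ng/ml doxycycline for eGFP-delta133p53alpha, plated dox-free and exposed 24 h at 37C to titrated compounds. Fixed, Hoechst-stained; gated GFP peak intensity by laser scanning cytometry, normalized to DMSO (0%) and 57.5 uM 5-azacytidine (100%).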

[2] = biological target: Aldehyde dehydrogenase, mitochondrial (Homo sapiens) (UniProt P05091); test: qHTS for Inhibitors of the Aldehyde Dehydrogenase Family (ALDH2) Primary screen (AID 2061308);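 also: plate controls were vehicle for no effect and reference inhibitor for full effect; nearly all actives have a fitted effect of over 55% in size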
[3] = biological target: Retinaldehyde dehydrogenase 3 (Homo sapiens) (UniProt P47895); test: qHTS for Inhibitors of the Aldehyde Dehydrogenase Family (ALDH1A3) Primary screen (AID 2061315);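 also: plate controls were DMSO vehicle for no effect and reference inhibitor for full effect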
[4] = BET inhibitor-based combinations targeting novel dependencies in MECOM-rearranged (r) AML: SET-2 cell line (AID 2202231); conditions: SET-2 AML cells viability, CellTiter-Glo luminescence, 48 h; viability: hits give low values, concentration not given here; also: nearly all actives have a fitted effect of over 35% in size; also: potency is read from the fitted curve at half-maximal effect;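 as to viability: plate controls were DMSO treated cells for no effect and wells without cells for full effect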
Procedure, shortened: (§1)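 Viability of cells (500 per well) is scored by luminescent CellTiter-Glo at 48 hr post-dosing. Eleven-point titrations are normalized to DMSO and empty controls and reduced to AUC values.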

[5] = BET inhibitor-based combinations targeting novel dependencies in MECOM-rearranged (r) AML: HNT-34 cell line (AID 2202234); also: nearly all actives have a fitted effect of over 35% in size; also: potency is read from the fitted curve at half-maximal effect
Procedure, shortened: (§2)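 Using pin-tool transfer, drugs were added in 11 doses to cells (500/well), incubated 48 hr, and assessed with CellTiter-Glo. Z-AUC is a mean-centring transformation applied separately to each screened line.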

[6] = BET inhibitor-based combinations targeting novel dependencies in MECOM-rearranged (r) AML: AML-194 cell line (AID 2202237; also: nearly all actives have a fitted effect of over 40% in size; also: potency is read from the fitted curve at half-maximal effect)
Procedure, shortened: as §1

[7] = BET inhibitor-based combinations targeting novel dependencies in MECOM-rearranged (r) AML: UCSD-AML1 cell line (AID 2202235); also: nearly all actives have a fitted effect of over 40% in size; also: potency is read from the fitted curve at half-maximal effect
Procedure, shortened: as §2

[8] = BET inhibitor-based combinations targeting novel dependencies in MECOM-rearranged (r) AML: AML-191 cell line (AID 2202236; also: nearly all actives have a fitted effect of over 35% in size; also: potency is read from the fitted curve at half-maximal effect)
Procedure, shortened: as §1

[9] = BET inhibitor-based combinations targeting novel dependencies in MECOM-rearranged (r) AML: OCI-AML3 cell line (AID 2202232); conditions: Potency: OCI-AML3 viability; also: potency is read from the fitted curve at half-maximal effect; nearly all actives have a fitted effect of over 35% in size
Procedure, shortened: as §1

[10] = BET inhibitor-based combinations targeting novel dependencies in MECOM-rearranged (r) AML: MV-4-11 cell line (AID 2202233); also: potency is read from the fitted curve at half-maximal effect; nearly all actives have a fitted effect of over 45% in size
Procedure, shortened: as §2

Sequence of Cellular tumor antigen p53 (Homo sapiens) (P04637 whole entry, looked up): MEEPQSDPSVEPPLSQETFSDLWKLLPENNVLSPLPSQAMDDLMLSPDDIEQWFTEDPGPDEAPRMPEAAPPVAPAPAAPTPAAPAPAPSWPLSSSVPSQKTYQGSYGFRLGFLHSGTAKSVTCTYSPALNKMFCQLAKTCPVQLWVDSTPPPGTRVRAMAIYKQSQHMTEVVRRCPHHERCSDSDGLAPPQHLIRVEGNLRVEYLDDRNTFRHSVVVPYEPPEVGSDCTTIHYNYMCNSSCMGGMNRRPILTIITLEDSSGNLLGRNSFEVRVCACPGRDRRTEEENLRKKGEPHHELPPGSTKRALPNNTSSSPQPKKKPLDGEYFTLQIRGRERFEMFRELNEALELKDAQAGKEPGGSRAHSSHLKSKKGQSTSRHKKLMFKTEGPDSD

Cn1ncc(Cl)c1-c1cc(C(=O)N[C@H](CN)Cc2cccc(F)c2)sc1Cl
inactive: Potency [2] | Potency [3]
active: Potency [1] 30.1 µM | Potency [4] 9.34 µM | Potency [5] 16.6 µM | Potency [6] 18.6 µM

Cc1cccc(-c2[nH]c(CNc3ccccc3F)nc2-c2ccc3ncnn3c2)n1
inactive: activation [1] -27.7% | Potency [2] | Potency [3] | viability [4] 100% | Potency [7] | Potency [8] | Potency [6]

COc1cc2c(NC3CCN(C(C)C)CC3)nc(C3CCCCC3)nc2cc1OCCCN1CCCC1
inactive: activation [1] 27.1% and 25.7% | Potency [2] | Potency [3]
active: Potency [9] 18.6 µM | Potency [10] 8.33 µM | Potency [5] 11.8 µM | Potency [7] 11.8 µM | Potency [8] 20.9 µM | Potency [6] 14.8 µM

COc1ccc(Cl)c(Nc2ncnc3cc(OCC4CCN(C)CC4)c(OC)cc23)c1
active: Potency [1] 6.01 µM | Potency [9] 29.5 µM | Potency [10] 5.9 µM | Potency [5] 0.742 µM | Potency [8] 23.5 µM
inactive: Potency [2] | Potency [3] | Potency [7]

Cc1cc2c(F)c(Oc3ncnn4cc(OCC(C)OC(=O)C(C)N)c(C)c34)ccc2[nH]1 (centres undefined)
active: Potency [9] 11.8 µM | Potency [10] 11.8 µM
inactive: activation [1] -1.79% | Potency [2] | Potency [3]

CS(=O)(=O)N(Cc1ccco1)CC(O)Cn1c2ccccc2c2ccccc21 (centres undefined)
inactive: activation [1] -2.66% | Potency [2] | Potency [3] | viability [4] 98.8% | Potency [5] | Potency [7] | Potency [8] | Potency [6]

CCc1nc(C(N)=O)c(Nc2ccc(N3CCC(N4CCN(C)CC4)CC3)c(OC)c2)nc1NC1CCOCC1
inactive: activation [1] -44.7% | Potency [2] | Potency [3]
active: Potency [9] 5.9 µM | Potency [10] 0.059 µM | Potency [5] 1.48 µM | Potency [7] 2.63 µM | Potency [8] 2.63 µM | Potency [6] 3.32 µM

COc1ccc2c(c1)CC[C@@H](CN(C)CC(=O)O)[C@H]2c1ccccc1
inactive: activation [1] -11.9% | Potency [2] | Potency [3] | viability [4] 116% | Potency [7] | Potency [6]

CC1=C[C@@H]2[C@@H]([C@@H](O)C[C@@]3(C)[C@H]2C[C@@H](C)[C@]3(O)C(=O)CO)[C@@]2(C)Cc3cnn(-c4ccccc4)c3C=C12
active: Potency [9] 18.6 µM | Potency [10] 18.6 µM | Potency [5] 18.6 µM
inactive: activation [1] -34.9% | Potency [2] | Potency [3]

Cc1c(NC(=O)c2cc(C(N)=O)nc3cc(F)ccc23)c(C(F)(F)F)nn1Cc1ccc(C#N)cc1
inactive: activation [1] 14.3% | Potency [2] | Potency [3] | viability [4] 101% | Potency [7]

COC(=O)c1ccc2c(C(=Nc3ccc(N(C)C(=O)CN4CCN(C)CC4)cc3)c3ccccc3)c(O)[nH]c2c1
inactive: activation [1] 5.68% | Potency [2] | Potency [3]
active: Potency [9] 10.5 µM | Potency [10] 0.166 µM | Potency [5] 1.32 µM | Potency [7] 5.25 µM | Potency [8] 5.25 µM | Potency [6] 5.25 µM

COc1cc(N2CCC(N3CCN(C)CC3)CC2)ccc1Nc1ncc(Cl)c(Nc2ccccc2P(C)(C)=O)n1
active: Potency [1] 3.01 µM | Potency [9] 0.742 µM | Potency [10] 0.0186 µM | Potency [5] 0.934 µM | Potency [7] 0.742 µM
inactive: Potency [2] | Potency [3]

CN(C)c1ccc(C2Nc3ccc4ccccc4c3C3=C2C(=O)CC(C)(C)C3)cc1Br (centres undefined)
inactive: activation [1] 5.76% and 26.3% | Potency [2] | Potency [3] | viability [4] 107% | Potency [7] | Potency [8]

CC(=O)c1c(C)c2cnc(Nc3ccc(N4CCNCC4)cn3)nc2n(C2CCCC2)c1=O
active: Potency [9] 20.9 µM | Potency [10] 6.61 µM | Potency [5] 16.6 µM | Potency [7] 13.2 µM | Potency [8] 16.6 µM | Potency [6] 14.8 µM
inactive: activation [1] 46.5% and -19.6% | activity change, negative = inhibition [2] 10.9% [at 5.59 µM] | activity change, negative = inhibition [3] -7.36% [at 5.59 µM]

Nc1ncnc2c1c(COc1cccc(Cl)c1)nn2C1CCOCC1
inactive: activation [1] 15.2% | Potency [2] | Potency [3] | viability [4] 99.8% | Potency [7] | Potency [8]

O=C(Nc1ccc(OC(F)(F)F)cc1)c1sccc1NCc1ccnc2ccccc12
active: Potency [9] 5.25 µM | Potency [10] 6.61 µM | Potency [5] 10.5 µM | Potency [7] 5.9 µM | Potency [8] 8.33 µM | Potency [6] 5.9 µM
inactive: activation [1] 27.4% | Potency [2] | Potency [3]

O=C(C1CC1)N1CC[C@@H](Cc2n[nH]c(=O)n2-c2ccc(-c3ccc4occc4c3)cc2)C1
inactive: activation [1] -2.33% and -15.1% | Potency [2] | Potency [3] | viability [4] 95.8% | Potency [7] | Potency [8] | Potency [6]

CC(C)(O)c1cc2nc(-c3cnc(N)nc3)nc(N3CCOCC3)c2s1
inactive: activation [1] 18.8% | Potency [2] | Potency [3]
active: Potency [9] 1.32 µM | Potency [10] 1.32 µM | Potency [5] 1.86 µM | Potency [7] 0.332 µM
